From PubChem BioAssay (EPA / NIEHS)
The source made the active and inactive calls. Rule for the calls: active = hit-call score of the fitted dose curve at least 0.9, where 1 is the maximum; inactive = score below 0.9.

Experiments:
Conditions in all cases: mRNA level, 48 h; actives raise or lower the signal
[1] = read-out: Glutamate-cysteine ligase regulatory (GCLM), GCLM (gene 2730); assay: LTEA_HepaRG_GCLM: Life Technologies and Expression Analysis (LTEA) Assay for Glutamate-cysteine ligase regulatory (GCLM) using HepaRG (AID 2283500)
Outline: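 Endpoint is GCLM transcript level by qRT-PCR, normalized to three housekeeping genes, after 48 h chemical exposure of human HepaRG cells (0.5% DMSO vehicle, top 100 uM, half-log dilutions). Fitting was bidirectional relative to DMSO.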

[2] = read-out: Glutathione S-transferase M3 (GSTM3), GSTM3 (gene 2947); assay: LTEA_HepaRG_GSTM3: Life Technologies and Expression Analysis (LTEA) Assay for Glutathione S-transferase M3 (GSTM3) using HepaRG (AID 2283501)
Outline: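 Differentiated HepaRG cells in serum-free induction medium were exposed in duplicate for 48 h to 8 half-log concentrations up to 100 uM in 0.5% DMSO. GSTM3 mRNA was measured by TaqMan qRT-PCR, normalized to ACTB/GAPDH/POLR2A, and fitted bidirectionally versus DMSO.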

[3] = read-out: Heat shock 70 kDa protein 1 (HSPA1A), gene 3303; assay: LTEA_HepaRG_HSPA1A: Life Technologies and Expression Analysis (LTEA) Assay for Heat shock 70 kDa protein 1 (HSPA1A) using HepaRG (AID 2283502)
Outline: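 Cells were plated and cultured for 48 h, then switched to serum-free induction medium. Chemicals were added at eight half-log concentrations up to 100 uM for 48 h. RNA was then isolated and HSPA1A measured by qRT-PCR with bidirectional curve fitting against DMSO.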

[4] = read-out: Hypoxia-inducible factor 1-alpha (Homo sapiens) (UniProt Q16665); assay: LTEA_HepaRG_HIF1A: Life Technologies and Expression Analysis (LTEA) Assay for Hypoxia-inducible factor 1 (HIF1A) Trancription factor using HepaRG (AID 2283503)
Outline: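 HIF1A transcript level read by qRT-PCR (ACTB, GAPDH, POLR2A normalization) after 48 h chemical exposure of HepaRG cultures. Eight half-log concentrations, top 100 uM, 0.5% DMSO vehicle, duplicates; bidirectional curve fit against DMSO baseline.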

[5] = read-out: 3-Hydroxy-3-Methylglutaryl-CoA Synthase 2 (HMGCS2), HMGCS2 (gene 3158); assay: LTEA_HepaRG_HMGCS2: Life Technologies and Expression Analysis (LTEA) Assay for 3-Hydroxy-3-Methylglutaryl-CoA Synthase 2 (HMGCS2) using HepaRG (AID 2283504)
Outline: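 Differentiated human HepaRG cells were exposed in duplicate for 48 h in serum-free induction medium to eight concentrations (top 100 uM, half-log steps, 0.5% DMSO). HMGCS2 mRNA was quantified by TaqMan qRT-PCR, normalised to ACTB, GAPDH and POLR2A, then fitted bidirectionally against DMSO.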

[6] = read-out: HGF (gene 3082); assay: LTEA_HepaRG_HGF: Life Technologies and Expression Analysis (LTEA) Assay for Hepatocyte Growth Facto (HGF) using HepaRG (AID 2283505)
Outline: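 Differentiated human HepaRG cells in serum-free induction medium were exposed in duplicate for 48 h to eight concentrations (top 100 uM, half-log steps, 0.5% DMSO). HGF mRNA was quantified by qRT-PCR, normalized to ACTB, GAPDH and POLR2A.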

[7] = read-out: Insulin Like Growth Factor 1 (IGF1), IGF1 (gene 3479); assay: LTEA_HepaRG_IGF1: Life Technologies and Expression Analysis (LTEA) Assay for Insulin Like Growth Factor 1 (IGF1) using HepaRG (AID 2283506)
Outline: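 Cells are thawed, plated and cultured 48 h, then exposed in duplicate to chemical (highest 100 uM, half-log steps, 0.5% DMSO) for another 48 h. Total RNA is analysed by Fluidigm qRT-PCR for IGF1 expression relative to vehicle.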

[8] = read-out: Insulin-like growth factor-binding protein 1 (IGFBP1), IGFBP1 (gene 3484); assay: LTEA_HepaRG_IGFBP1: Life Technologies and Expression Analysis (LTEA) Assay for Insulin-like growth factor-binding protein 1 (IGFBP1) using HepaRG (AID 2283508)
Outline: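 Differentiated human HepaRG cells in serum-free induction medium were exposed in duplicate for 48 h to eight concentrations, top 100 uM with half-log dilutions, in 0.5% DMSO. Transcript levels came from qRT-PCR normalised to ACTB, GAPDH and POLR2A, fitted bidirectionally against DMSO.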

[9] = read-out: Interleukin 6 (IL6), IL6 (gene 3569); assay: LTEA_HepaRG_IL6: Life Technologies and Expression Analysis (LTEA) Assay for Interleukin 6 (IL6) using HepaRG (AID 2283509)
Outline: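 qRT-PCR read-out of IL6 transcript, normalized to three housekeeping genes, after 48 h chemical exposure of HepaRG cells; 8-point half-log series, top 100 uM, 0.5% DMSO vehicle. Bidirectional curve fitting against DMSO baseline.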

[10] = read-out: Interleukin 6 Receptor (IL6R), IL6R (gene 3570); assay: LTEA_HepaRG_IL6R: Life Technologies and Expression Analysis (LTEA) Assay for Interleukin 6 Receptor (IL6R) using HepaRG (AID 2283510);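 for AC50: TaqMan qRT-PCR signal normalized to ACTB GAPDH and POLR2A housekeeping genes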
Outline: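 Cells were thawed, plated and cultured 48 h, then medium was changed to serum-free induction medium. Chemicals were added in duplicate (100 uM top, half-log steps, 0.5% DMSO) for 48 h. Lysates were analyzed by qRT-PCR for IL6R expression.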

[11] = read-out: Potassium channel subfamily K member 1 (KCNK1), KCNK1 (gene 3775); assay: LTEA_HepaRG_KCNK1: Life Technologies and Expression Analysis (LTEA) Assay for Potassium channel subfamily K member 1 (KCNK1) using HepaRG (AID 2283511)
Outline: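 HepaRG, 48 h exposure, 8-pt half-log series top 100 uM, 0.5% DMSO vehicle, duplicates. Readout: KCNK1 transcript by qRT-PCR (Fluidigm array), housekeeping-normalized; bidirectional curve fit relative to DMSO baseline.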

[12] = read-out: JUN Transcription Factor, JUN (gene 3725); assay: LTEA_HepaRG_JUN: Life Technologies and Expression Analysis (LTEA) Assay for JUN Transcription Factor using HepaRG (AID 2283513)
Outline: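 Read-out is JUN transcript level by TaqMan qRT-PCR, normalized to ACTB, GAPDH and POLR2A, after 48 h chemical treatment of HepaRG cells. Concentration-response spanned eight half-log points up to 100 uM in 0.5% DMSO.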

[13] = read-out: Lipase C (LIPC), LIPC (gene 3990); assay: LTEA_HepaRG_LIPC: Life Technologies and Expression Analysis (LTEA) Assay for Lipase C (LIPC) using HepaRG (AID 2283514)
Outline: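 HepaRG, 48 h exposure, 8-pt half-log series from 100 uM in 0.5% DMSO, duplicates. Readout: LIPC mRNA by Fluidigm qRT-PCR, housekeeping-normalized (ACTB/GAPDH/POLR2A). Gain or loss fitted bidirectionally against DMSO baseline.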

[14] = read-out: Lipoprotein lipase (LPL), LPL (gene 4023); assay: LTEA_HepaRG_LPL: Life Technologies and Expression Analysis (LTEA) Assay for Lipoprotein lipase (LPL) using HepaRG (AID 2283515)
Outline: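 HepaRG, 48 h exposure, 8-pt half-log dilutions from 100 uM, 0.5% DMSO vehicle, duplicates; qRT-PCR (Fluidigm array) of LPL mRNA vs housekeeping genes; bidirectional curve fit relative to DMSO baseline.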

[15] = read-out: MicroRNA 122 (MIR122), gene 406906; assay: LTEA_HepaRG_MIR122: Life Technologies and Expression Analysis (LTEA) Assay for MicroRNA 122 (MIR122) using HepaRG (AID 2283516); note: the transcript read is the microRNA miR-122
Outline: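 Human liver HepaRG cultures receive test chemicals for 48 h at eight half-log concentrations from 100 uM. Expression is quantified by qRT-PCR with ACTB/GAPDH/POLR2A normalization and fitted bidirectionally against 0.5% DMSO.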

[16] = read-out: MYC, MYC (gene 4609); assay: LTEA_HepaRG_MYC: Life Technologies and Expression Analysis (LTEA) Assay for MYC using HepaRG (AID 2283518)
Outline: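 Differentiated human HepaRG cells, plated 48 h then switched to serum-free induction medium, were exposed in duplicate for 48 h to 8-point half-log series up to 100 uM in 0.5% DMSO. MYC mRNA measured by qRT-PCR, normalized to ACTB/GAPDH/POLR2A.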

[17] = read-out: matrix metalloproteinase-3 (MMP3), MMP3 (gene 4314); assay: LTEA_HepaRG_MMP3: Life Technologies and Expression Analysis (LTEA) Assay for matrix metalloproteinase-3 (MMP3) using HepaRG (AID 2283519)
Outline: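 qRT-PCR read-out of MMP3 mRNA (normalised to three housekeeping genes) in HepaRG liver cells after 48 h chemical exposure; 8-point half-log series, top 100 uM, 0.5% DMSO vehicle. Bidirectional curve fitting against DMSO baseline.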

[18] = read-out: Paternally Expressed 10 (PEG10), PEG10 (gene 23089); assay: LTEA_HepaRG_PEG10: Life Technologies and Expression Analysis (LTEA) Assay for Paternally Expressed 10 (PEG10) using HepaRG (AID 2283520);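 for AC50: PEG10 transcript by qRT-PCR normalised to ACTB GAPDH and POLR2A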
Outline: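 Human HepaRG cultures are dosed for 48 h across an eight-point half-log series starting at 100 uM, with 0.5% DMSO as vehicle and baseline. Gain or loss of PEG10 transcript is measured by qRT-PCR and fitted in both directions.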

[19] = read-out: Nuclear factor NF-kappa-B p105 subunit (Homo sapiens) (UniProt P19838); assay: LTEA_HepaRG_NFKB1: Life Technologies and Expression Analysis (LTEA) Assay for Nuclear Factor Kappa B Subunit 1 (NFKB1) using HepaRG (AID 2283521)
Outline: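 Differentiated human HepaRG cells in serum-free induction medium with 0.5% DMSO were exposed for 48 h to eight half-log concentrations, top 100 uM, in duplicate. NFKB1 mRNA measured by Fluidigm TaqMan qRT-PCR, normalised to ACTB, GAPDH and POLR2A; bidirectional fit versus DMSO.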

[20] = read-out: Protein phosphatase 2A (PPP2R4), PTPA (gene 5524); assay: LTEA_HepaRG_PPP2R4: Life Technologies and Expression Analysis (LTEA) Assay for Protein phosphatase 2A (PPP2R4) using HepaRG (AID 2283522)
Outline: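 Cells were plated, cultured 48 h, switched to serum-free induction medium, then dosed for 48 h (8 points, max 100 uM, 0.5% DMSO). RNA was isolated and PPP2R4 expression measured by TaqMan qRT-PCR.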

Measured: AC50

Sequence of Nuclear factor NF-kappa-B p105 subunit (Homo sapiens) (P19838 whole entry, looked up): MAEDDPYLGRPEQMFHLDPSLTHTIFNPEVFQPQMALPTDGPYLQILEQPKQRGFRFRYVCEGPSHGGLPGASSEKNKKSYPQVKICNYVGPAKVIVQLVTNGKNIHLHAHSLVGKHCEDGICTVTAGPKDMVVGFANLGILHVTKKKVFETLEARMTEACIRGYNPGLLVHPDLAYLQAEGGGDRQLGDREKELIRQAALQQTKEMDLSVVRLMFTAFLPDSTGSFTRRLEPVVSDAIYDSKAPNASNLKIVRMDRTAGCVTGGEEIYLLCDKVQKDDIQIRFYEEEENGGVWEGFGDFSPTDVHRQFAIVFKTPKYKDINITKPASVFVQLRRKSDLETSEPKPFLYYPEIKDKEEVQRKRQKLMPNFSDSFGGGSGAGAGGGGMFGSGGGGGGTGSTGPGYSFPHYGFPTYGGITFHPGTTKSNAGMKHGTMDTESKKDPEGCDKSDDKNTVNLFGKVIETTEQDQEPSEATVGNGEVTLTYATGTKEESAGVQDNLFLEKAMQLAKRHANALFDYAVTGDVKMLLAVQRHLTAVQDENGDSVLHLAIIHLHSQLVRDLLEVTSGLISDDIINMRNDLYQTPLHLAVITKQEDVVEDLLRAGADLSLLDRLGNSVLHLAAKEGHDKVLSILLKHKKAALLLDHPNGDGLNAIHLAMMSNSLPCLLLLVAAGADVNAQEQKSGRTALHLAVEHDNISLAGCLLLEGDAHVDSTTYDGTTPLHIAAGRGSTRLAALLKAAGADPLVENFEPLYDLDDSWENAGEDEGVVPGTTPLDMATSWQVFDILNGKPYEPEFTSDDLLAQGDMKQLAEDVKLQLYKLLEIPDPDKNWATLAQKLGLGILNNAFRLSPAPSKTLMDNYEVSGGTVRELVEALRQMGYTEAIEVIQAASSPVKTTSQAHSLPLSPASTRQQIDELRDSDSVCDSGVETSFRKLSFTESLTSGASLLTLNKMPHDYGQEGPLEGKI
Sequence of Hypoxia-inducible factor 1-alpha (Homo sapiens) (Q16665 whole entry, looked up): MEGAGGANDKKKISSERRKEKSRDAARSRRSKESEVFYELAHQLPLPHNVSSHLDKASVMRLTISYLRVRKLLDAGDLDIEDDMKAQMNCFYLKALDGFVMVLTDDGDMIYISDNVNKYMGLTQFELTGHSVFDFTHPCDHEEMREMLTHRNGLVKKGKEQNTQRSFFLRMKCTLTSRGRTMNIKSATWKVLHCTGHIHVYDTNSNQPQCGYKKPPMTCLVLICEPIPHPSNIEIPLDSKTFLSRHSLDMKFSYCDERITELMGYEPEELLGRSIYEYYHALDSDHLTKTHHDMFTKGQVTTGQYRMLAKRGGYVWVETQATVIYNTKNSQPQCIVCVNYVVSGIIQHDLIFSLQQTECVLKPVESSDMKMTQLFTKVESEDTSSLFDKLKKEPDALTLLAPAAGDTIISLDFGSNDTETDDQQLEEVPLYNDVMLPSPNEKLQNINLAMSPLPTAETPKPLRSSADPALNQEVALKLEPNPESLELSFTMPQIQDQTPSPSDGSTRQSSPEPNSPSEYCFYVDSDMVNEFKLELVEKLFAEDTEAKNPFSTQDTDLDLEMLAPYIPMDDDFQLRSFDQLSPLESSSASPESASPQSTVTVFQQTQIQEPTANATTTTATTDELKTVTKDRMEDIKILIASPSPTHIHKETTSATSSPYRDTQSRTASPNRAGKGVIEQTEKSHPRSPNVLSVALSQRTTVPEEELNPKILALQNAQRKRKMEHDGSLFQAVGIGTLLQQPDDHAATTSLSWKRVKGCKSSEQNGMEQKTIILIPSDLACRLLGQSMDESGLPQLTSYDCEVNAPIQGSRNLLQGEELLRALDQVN

CC12CC1(C)C(=O)N(c1cc(Cl)cc(Cl)c1)C2=O (stereo not given)
active: [5] 21.6 µM | [7] 18.6 µM | [18] 10.3 µM
inactive: all other assays above

C=CC(=O)OCCCCCC(C)C
inactive: all assays above

C=C(C)C(=O)[O][Sn]([CH2]CCC)([CH2]CCC)[CH2]CCC
inactive: [2] | [10] | [11] | [15] | [17] | [18] | [20]
active: [1] 88.7 µM | [3] 89.6 µM | [4] 5.19 µM | [5] 2.69 µM | [6] 72 µM | [7] 1.2 µM | [8] 2.66 µM | [9] 3.28 µM | [12] 6.54 µM | [13] 2.37 µM | [14] 6.44 µM | [16] 2.77 µM | [19] 94.9 µM

CCC(C)(C)c1ccc(O)c(C(C)(C)CC)c1
inactive: all assays above

C[C@@H]1C[C@@H]([C@H](O)CC2CC(=O)NC(=O)C2)C(=O)[C@@H](C)C1
active: [1] 17.9 µM | [2] 5.85 µM | [3] 30.6 µM | [4] 9.18 µM | [5] 27 µM | [6] 71.7 µM | [7] 9.09 µM | [8] 22.3 µM | [9] 11.8 µM | [11] 12.2 µM | [12] 30 µM | [13] 20 µM | [14] 92.2 µM | [15] 10.6 µM | [16] 13.9 µM | [17] 83.3 µM | [18] 2.39 µM | [19] 17.6 µM | [20] 0.636 µM
inactive: [10]

CCOP(=S)(OCC)Oc1nc(Cl)c(Cl)cc1Cl
inactive: all assays above

CC(C)(C)CC(C)(C)c1ccc(O)cc1
not listed: [8]
inactive: all other assays above

C[C@]12CCC(=O)C[C@@H]1CC[C@@H]1[C@@H]2CC[C@]2(C)[C@@H](O)CC[C@@H]12
active: [18] 50 µM
inactive: all other assays above

CC(=O)[O][Hg][c]1ccccc1
active: [1] 23 µM | [3] 50 µM | [5] 23.3 µM | [6] 2.1 µM | [7] 23.1 µM | [8] 4.6 µM | [9] 16 µM | [10] 20.6 µM | [12] 12.7 µM | [14] 29.3 µM | [16] 24.2 µM | [17] 50 µM | [18] 50 µM | [19] 23.2 µM | [20] 28 µM
inactive: [2] | [4] | [11] | [13] | [15]

CCN1CCC2(CC1)COc1cc3c(cc12)N(C(=O)c1ccc(-c2ccc(-c4nnc(C)o4)cc2C)cc1)CC3
inactive: [2] | [6] | [13] | [15] | [16]
active: [1] 26.8 µM | [3] 16.6 µM | [4] 27.7 µM | [5] 22.8 µM | [7] 14.5 µM | [8] 13.4 µM | [9] 16 µM | [10] 31.8 µM | [11] 29.3 µM | [12] 18.2 µM | [14] 32.7 µM | [17] 46.8 µM | [18] 15.6 µM | [19] 46.8 µM | [20] 21.8 µM

NC(=O)O
inactive: all assays above

Cn1sc(Cl)cc1=O
inactive: all assays above

CCOP(=S)(OCC)SCSP(=S)(OCC)OCC
active: [5] 9.92 µM | [7] 0.0903 µM | [10] 0.064 µM | [16] 0.09 µM
inactive: all other assays above

CC(C)(C)c1cc(O)ccc1O
not listed: [4] | [11]
inactive: all other assays above

CN(C)N=O
not listed: [17]
inactive: all other assays above

ClCC(Cl)CCl
not listed: [19]
inactive: all other assays above
